Laboratory results from PubChem BioAssay AID1159580 (chemical genetic matrix, 2015).
Values joined by “and” are separate entries in the source; they are usually repeats but may differ in a detail not shown here. Equal values may be shown once. The campaign covered roughly 5,500 compounds. About 2,000 (36%) were called active. About 18% were inconclusive and are not listed. Rule as the data show it: active = normalized growth mostly below about 0.91 (no sharp cut-off); inconclusive = no clear call, values can overlap the other calls; inactive = mostly above about 0.92. Some of the results follow.

Assay: chemical genetic growth profiling, strain panel (AID 1159580);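 also: tested at 20 µM; growth read once vehicle control cultures reached saturation at 30 °C; 1 = growth at the plate median or of vehicle wells; lower values mean less growth of the strain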
Details: growth OD

Measured: normalized growth

CCCn1c(=O)c2[nH]c(C3CCCC3)nc2n(CCC)c1=O
inactive: S. cerevisiae deletion strains, locus YJR043C, strain POL32, stronger effect = lower value 0.989 | S. cerevisiae deletion strains, locus YJR075W, strain HOC1, stronger effect = lower value 0.968 and 0.985 | S. cerevisiae deletion strains, locus YKL009W, strain mrt4, stronger effect = lower value 0.966 | S. cerevisiae deletion strains, locus YKL068W, stronger effect = lower value 0.965 | S. cerevisiae deletion strains, locus YKL085W, strain MDH1 (second series), stronger effect = lower value 0.994 | S. cerevisiae deletion strains, locus YKL085W, strain MDH1, stronger effect = lower value 0.994 | S. cerevisiae deletion strains, locus YKL160W, strain elf1, stronger effect = lower value 0.996 | S. cerevisiae deletion strains, locus YKL190W, strain CNB1, stronger effect = lower value 0.981 | S. cerevisiae deletion strains, locus YKR001C, strain vps1, stronger effect = lower value 0.964 | S. cerevisiae deletion strains, locus YKR026C, strain gcn3, stronger effect = lower value 0.998 | S. cerevisiae deletion strains, locus YKR091W, strain srl3, stronger effect = lower value 0.982 | S. cerevisiae deletion strains, locus YLL001W, strain dnm1, stronger effect = lower value 0.986 | S. cerevisiae deletion strains, locus YLL026W, stronger effect = lower value 0.974 | S. cerevisiae deletion strains, locus YLL041C, strain sdh2, stronger effect = lower value 0.979 | S. cerevisiae deletion strains, locus YLR027C, strain aat2, stronger effect = lower value 0.987 | S. cerevisiae deletion strains, locus YLR039C, strain RIC1, stronger effect = lower value 0.881 | S. cerevisiae deletion strains, locus YLR058C, strain SHM2, stronger effect = lower value 0.982 | S. cerevisiae deletion strains, locus YLR102C, strain apc9, stronger effect = lower value 0.957 | S. cerevisiae deletion strains, locus YLR221C, strain rsa3, stronger effect = lower value 1 | S. cerevisiae deletion strains, locus YLR258W, strain gsy2, stronger effect = lower value 0.963 | S. cerevisiae deletion strains, locus YLR262C, strain YPT6 (second series), stronger effect = lower value 0.965 | S. cerevisiae deletion strains, locus YLR262C, strain YPT6, stronger effect = lower value 0.854 | S. cerevisiae deletion strains, locus YLR268W, strain sec22, stronger effect = lower value 0.957 | S. cerevisiae deletion strains, locus YLR320W, strain mms22, stronger effect = lower value 0.974 | S. cerevisiae deletion strains, locus YLR330W, strain CHS5, stronger effect = lower value 0.98 | S. cerevisiae deletion strains, locus YLR342W, strain FKS1 (second series), stronger effect = lower value 0.979 | S. cerevisiae deletion strains, locus YLR342W, strain FKS1, stronger effect = lower value 0.987 | S. cerevisiae deletion strains, locus YLR357W, strain rsc2, stronger effect = lower value 0.986 | S. cerevisiae deletion strains, locus YLR370C, strain arc18, stronger effect = lower value 0.986 | S. cerevisiae deletion strains, locus YLR371W, strain rom2, stronger effect = lower value 0.951 | S. cerevisiae deletion strains, locus YLR384C, strain iki3, stronger effect = lower value 0.995 | S. cerevisiae deletion strains, locus YLR418C, strain cdc73, stronger effect = lower value 1.01 | S. cerevisiae deletion strains, locus YML016C, strain PPZ1, stronger effect = lower value 0.992 | S. cerevisiae deletion strains, locus YML032C, strain rad52, stronger effect = lower value 0.959 | S. cerevisiae deletion strains, locus YML120C, strain ndi1, stronger effect = lower value 0.997 | S. cerevisiae deletion strains, locus YML124C, strain tub3, stronger effect = lower value 0.972 | S. cerevisiae deletion strains, locus YMR058W, strain fet3, stronger effect = lower value 1 | S. cerevisiae deletion strains, locus YMR078C, strain ctf18, stronger effect = lower value 0.972 | S. cerevisiae deletion strains, locus YMR125W, strain sto1, stronger effect = lower value 0.994 | S. cerevisiae deletion strains, locus YMR129W, stronger effect = lower value 0.968 | S. cerevisiae deletion strains, locus YMR205C, strain PFK2, stronger effect = lower value 0.967 | S. cerevisiae deletion strains, locus YMR223W, strain ubp8, stronger effect = lower value 0.97 | S. cerevisiae deletion strains, locus YMR231W, strain pep5, stronger effect = lower value 0.994 | S. cerevisiae deletion strains, locus YMR263W, strain SAP30, stronger effect = lower value 0.993 | S. cerevisiae deletion strains, locus YMR307W, strain GAS1, stronger effect = lower value 0.947 | S. cerevisiae deletion strains, locus YNL067W, strain RPL9B, stronger effect = lower value 0.986 | S. cerevisiae deletion strains, locus YNL071W, strain lat1, stronger effect = lower value 0.997 | S. cerevisiae deletion strains, locus YNL128W, strain TEP1, stronger effect = lower value 1 | S. cerevisiae deletion strains, locus YNL153C, strain GIM3, stronger effect = lower value 0.998 and 0.965 | S. cerevisiae deletion strains, locus YNL175C, strain NOP13, stronger effect = lower value 0.977 | S. cerevisiae deletion strains, locus YNL197C, strain WHI3, stronger effect = lower value 0.976 | S. cerevisiae deletion strains, locus YNL209W, strain ssb2, stronger effect = lower value 0.994 | S. cerevisiae deletion strains, locus YNL224C, strain SQS1, stronger effect = lower value 0.975 | S. cerevisiae deletion strains, locus YNL233W, strain BNI4, stronger effect = lower value 0.991 | S. cerevisiae deletion strains, locus YNL248C, strain rpa49, stronger effect = lower value 0.992 | S. cerevisiae deletion strains, locus YNL250W, strain rad50, stronger effect = lower value 0.973 | S. cerevisiae deletion strains, locus YNL271C, strain bni1, stronger effect = lower value 0.974 | S. cerevisiae deletion strains, locus YNL298W, strain CLA4, stronger effect = lower value 0.972 | S. cerevisiae deletion strains, locus YNL307C, strain MCK1, stronger effect = lower value 0.97 | S. cerevisiae deletion strains, locus YNL322C, strain KRE1 (second series), stronger effect = lower value 0.986 | S. cerevisiae deletion strains, locus YNL322C, strain KRE1, stronger effect = lower value 0.984 and 0.987 | S. cerevisiae deletion strains, locus YNR049C, strain mso1, stronger effect = lower value 0.984 | S. cerevisiae deletion strains, locus YNR052C, strain pop2, stronger effect = lower value 0.975 | S. cerevisiae deletion strains, locus YOL006C, strain TOP1, stronger effect = lower value 0.986 | S. cerevisiae deletion strains, locus YOL012C, strain htz1 0.878 | S. cerevisiae deletion strains, locus YOL147C, strain pex11, stronger effect = lower value 0.962 | S. cerevisiae deletion strains, locus YOR001W, strain rrp6, stronger effect = lower value 0.995 | S. cerevisiae deletion strains, locus YOR061W, strain CKA2, stronger effect = lower value 0.995 | S. cerevisiae deletion strains, locus YOR069W, strain VPS5, stronger effect = lower value 0.989 | S. cerevisiae deletion strains, locus YOR070C, strain gyp1, stronger effect = lower value 0.993 | S. cerevisiae deletion strains, locus YOR080W, strain dia2, stronger effect = lower value 0.984 | S. cerevisiae deletion strains, locus YOR083W, strain WHI5 (second series), stronger effect = lower value 0.989 | S. cerevisiae deletion strains, locus YOR083W, strain WHI5, stronger effect = lower value 1.01 | S. cerevisiae deletion strains, locus YOR106W, strain vam3, stronger effect = lower value 0.996 | S. cerevisiae deletion strains, locus YOR136W, strain idh2, stronger effect = lower value 0.954 | S. cerevisiae deletion strains, locus YOR144C, strain elg1, stronger effect = lower value 0.965 | S. cerevisiae deletion strains, locus YOR184W, strain ser1, stronger effect = lower value 0.955 | S. cerevisiae deletion strains, locus YOR265W, strain rbl2, stronger effect = lower value 0.991 | S. cerevisiae deletion strains, locus YOR270C, strain vph1, stronger effect = lower value 0.998 | S. cerevisiae deletion strains, locus YOR290C, strain snf2, stronger effect = lower value 0.923 | S. cerevisiae deletion strains, locus YOR316C, strain cot1, stronger effect = lower value 0.977 | S. cerevisiae deletion strains, locus YPL051W, strain arl3, stronger effect = lower value 0.987 | S. cerevisiae deletion strains, locus YPL055C, strain LGE1, stronger effect = lower value 0.976 | S. cerevisiae deletion strains, locus YPL078C, strain atp4, stronger effect = lower value 0.994 | S. cerevisiae deletion strains, locus YPL106C, strain sse1, stronger effect = lower value 0.976 | S. cerevisiae deletion strains, locus YPL240C, strain hsp82, stronger effect = lower value 0.983 | S. cerevisiae deletion strains, locus YPL241C, strain CIN2, stronger effect = lower value 0.954 and 1.01 | S. cerevisiae deletion strains, locus YPR119W, strain clb2, stronger effect = lower value 0.967 | S. cerevisiae deletion strains, locus YPR141C, strain kar3, stronger effect = lower value 0.977 | S. cerevisiae deletion strains, locus YPR163C, strain tif3, stronger effect = lower value 0.969 | S. cerevisiae deletion strains, locus YPR167C, strain met16, stronger effect = lower value 0.982 | S. cerevisiae deletion strains, strain wtn01, stronger effect = lower value 0.98 | S. cerevisiae strains, strain wild type, stronger effect = lower value 0.981
